Results filed as inconclusive are left out. Calls of active or inactive are those of the source. The calls were made as follows, unless noted: active = hit-call score of the fitted dose curve at least 0.9, where 1 is the maximum; inactive = score below 0.9.
Key:
[1] = biological target: Paired box protein Pax-6 (Homo sapiens) (UniProt P26367); assay: ATG_Pax6_CIS: Attagene CIS-FACTORIAL HepG2 Assay for human Paired Box 6 (PAX6) (AID 2282956); conditions: HepG2 CIS-FACTORIAL PAX6 reporter transcription, RNA readout; actives raise or lower the signal
In short: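 HepG2 cells transiently transfected with cis-promoter-driven multiplexed reporter units sensing endogenous transcription factor activity; 24 h chemical exposure. Reporter mRNA quantified by RT-PCR, 6-FAM labelling, HpaI digestion and capillary electrophoresis; bidirectional fit versus DMSO baseline.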

[2] = ATG_PXRE_CIS: Attagene CIS-FACTORIAL HepG2 Assay for human Pregnane X Receptor Element (PXRE) (AID 2282957); conditions: HepG2 Attagene CIS-FACTORIAL PXRE reporter, mRNA; actives raise or lower the signal
In short: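 Cells: HepG2, transiently transfected reporter units under cis promoter control. Exposure: 24 h. Detection: reporter mRNA via RT-PCR/CE fluorescence; bidirectional fitting, DMSO-referenced.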

[3] = ATG_PPRE_CIS: Attagene CIS-FACTORIAL HepG2 Assay for human Peroxisome Proliferator-activated Response Element (PPRE) (AID 2282958); conditions: HepG2 PPRE cis-element reporter, Attagene transcription factor profiling; actives raise or lower the signal
In short: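 In this cell-based multiplex, a PPRE cis element drives a reporter sequence in transiently transfected HepG2 cells. Following 24 h treatment, labeled cDNA amplicons are sized and quantified by capillary electrophoresis, with DMSO defining baseline.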

[4] = ATG_RORE_CIS: Attagene CIS-FACTORIAL HepG2 Assay for human RAR-related Orphan Receptor Element (RORE) (AID 2282959); conditions: HepG2 Attagene cis-factorial RORE reporter, mRNA; actives raise or lower the signal
In short: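 Endogenous factor activity at a cis response element is read as reporter transcript levels in HepG2 cells, 24 h post-dose. Transcripts are quantified by RT-PCR with capillary electrophoresis, and data fitted in both directions against DMSO.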

[5] = ATG_Sox_CIS: Attagene CIS-FACTORIAL HepG2 Assay for human SRY-box transcription factor (SOX) (AID 2282960); conditions: HepG2 Attagene cis-factorial SOX reporter, mRNA; actives raise or lower the signal
In short: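 Measures mRNA induction of a SOX1-associated reporter in HepG2 after 24 h dosing. Fluorescently labelled RT-PCR fragments are separated by capillary electrophoresis, and gain or loss relative to DMSO control is fitted.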

[6] = biological target: Transcription factor Sp1 (Homo sapiens) (UniProt P08047); assay: ATG_Sp1_CIS: Attagene CIS-FACTORIAL HepG2 Assay for human Specificity Protein 1 (Sp1) (AID 2282961); conditions: HepG2 Sp1 cis-reporter transcription, actives raise or lower the signal
In short: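 Cells: HepG2, transiently transfected with cis-regulated multiplexed reporters. Exposure: 24 h. Detection: reporter transcripts amplified, fluorescently labeled, restriction-digested and sized by capillary electrophoresis. Analysis: bidirectional fit relative to DMSO.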

[7] = biological target: Signal transducer and activator of transcription 3 (Homo sapiens) (UniProt P40763); assay: ATG_STAT3_CIS: Attagene CIS-FACTORIAL HepG2 Assay for human Signal Transducer and Activator of Transcription 3 (STAT3) (AID 2282963); conditions: HepG2, Attagene cis-factorial STAT3 reporter transcription; actives raise or lower the signal
In short: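 HepG2 cells transiently transfected with multiple cis-element-driven reporter units report endogenous transcription factor activity. After 24 h compound exposure, reporter mRNA is measured by RT-PCR, 6-FAM labelling, HpaI digestion and capillary electrophoresis. Fitted bidirectionally versus DMSO.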

[8] = ATG_TA_CIS: Attagene CIS-FACTORIAL HepG2 Assay for human TA Basal Promoter (AID 2282964); conditions: HepG2 Attagene CIS-factorial TA basal promoter reporter; actives raise or lower the signal
In short: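 Cis-factorial format in HepG2: reporters report endogenous factors, not chimeric Gal4 fusions. After 24 h treatment, reporter transcripts were measured by RT-PCR-capillary electrophoresis fluorescence, analysed bidirectionally versus DMSO.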

[9] = ATG_TCF_b_cat_CIS: Attagene CIS-FACTORIAL HepG2 Assay for human T-Cell-Factor with beta-catenin (TCF/b-cat) (AID 2282965); conditions: HepG2 TCF/beta-catenin cis-reporter transcription, actives raise or lower the signal
In short: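 HepG2 cells transiently transfected with cis-promoter-driven multiplexed reporter units; reporter mRNA measured 24 h after dosing by RT-PCR, FAM labelling, HpaI digestion and capillary electrophoresis. Bidirectional fitting relative to DMSO baseline.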

[10] = ATG_TAL_CIS: Attagene CIS-FACTORIAL HepG2 Assay for human TAL Basal Promoter (AID 2282966); conditions: HepG2 Attagene cis-factorial TAL promoter reporter; actives raise or lower the signal;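 also: background control endpoint measuring basal TAL promoter reporter mRNA not a specific factor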
In short: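 RT-PCR plus capillary electrophoresis quantifies reporter mRNA induction in transiently transfected HepG2 cells after 24 h chemical treatment. DMSO serves as negative control and baseline for bidirectional fitting.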

[11] = ATG_TGFb_CIS: Attagene CIS-FACTORIAL HepG2 Assay for human Transforming Growth Factor (TGF) (AID 2282967); conditions: HepG2 Attagene CIS TGFb reporter, mRNA transcription; actives raise or lower the signal
In short: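 Multiplexed cis-reporter HepG2 system, 24 h treatment; mRNA induction read by fluorescence after RT-PCR and CE; DMSO negative control, bidirectional curve fitting.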

[12] = biological target: X-box-binding protein 1 (Homo sapiens) (UniProt P17861); assay: ATG_Xbp1_CIS: Attagene CIS-FACTORIAL HepG2 Assay for human X-box Binding Protein 1 (XBP1) (AID 2282972); conditions: HepG2 XBP1 cis-element reporter, Attagene multiplex; actives raise or lower the signal
In short: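 HepG2 cells transiently transfected with multiple cis-element reporter units report endogenous TF activity; 24 h exposure, then reporter mRNA measured by RT-PCR, 6-FAM labelling, HpaI digestion and capillary electrophoresis. Bidirectional fitting versus DMSO.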

[13] = ATG_GAL4_TRANS: Attagene TRANS-FACTORIAL HepG2 Assay for GAL4 (Internal Marker) (AID 2282976; active = hit-call score of the fitted dose curve at least 0.9, where 1 is the maximum); conditions: HepG2 Attagene TRANS GAL4 internal marker reporter
In short: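 In transfected human HepG2 liver cells dosed 24 h, GAL4 reporter mRNA serves as a baseline marker. Detection by RT-PCR with fluorescent capillary electrophoresis, activity fitted upward relative to DMSO.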

[14] = ATG_SREBP_CIS: Attagene CIS-FACTORIAL HepG2 Assay for human Sterol Regulatory Element Binding (SREBP) (AID 2282962); conditions: HepG2 Attagene cis-factorial SREBP reporter, mRNA; actives raise or lower the signal
In short: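 HepG2 cells transiently transfected with multiplexed cis-promoter reporter units sensing endogenous transcription factors; reporter mRNA measured 24 h after dosing by RT-PCR, 6-FAM labeling, HpaI digestion and capillary electrophoresis. Bidirectional fit versus DMSO.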

[15] = ATG_VDRE_CIS: Attagene CIS-FACTORIAL HepG2 Assay for human Vitamin D Receptor Element (VDRE) (AID 2282968); conditions: HepG2 VDRE cis-reporter transcription, actives raise or lower the signal
In short: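 Transiently transfected HepG2 cells carrying cis-regulated reporter transcription units were exposed for 24 h. Reporter mRNA was measured by RT-PCR with fluorescent labelling and capillary electrophoresis, and fitted in both directions against DMSO.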

[16] = biological target: Estrogen receptor (Homo sapiens) (UniProt P03372); assay: ATG_ERa_TRANS: Attagene TRANS-FACTORIAL HepG2 Assay for human Estrogen Receptor alpha (ERa) (AID 2282970; active = hit-call score of the fitted dose curve at least 0.9, where 1 is the maximum); conditions: HepG2 Attagene TRANS ERa GAL4 reporter, mRNA
In short: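 Cells: HepG2, transiently transfected. Construct: GAL4-UAS reporter units regulated by exogenous NR-Gal4 chimeras. Time: 24 h. Detection: reporter mRNA by RT-PCR, capillary electrophoresis, fluorescence. Baseline: DMSO, upward fitting.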

[17] = ATG_M_19_TRANS: Attagene TRANS-FACTORIAL HepG2 Assay for M19 Transcription Factor (Internal Marker) (AID 2282974; active = hit-call score of the fitted dose curve at least 0.9, where 1 is the maximum); conditions: HepG2 Attagene TRANS-FACTORIAL M19 internal marker reporter
In short: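 Reporter mRNA induction was measured in transfected HepG2 cells 24 h after dosing. Endpoint fitted upward relative to DMSO and serves as a background control within the multiplexed TRANS panel.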

[18] = biological target: Nuclear receptor subfamily 1 group I member 3 (Homo sapiens) (UniProt Q14994); assay: ATG_CAR_TRANS: Attagene TRANS-FACTORIAL HepG2 Assay for human Constitutive Androstane Receptor (CAR) (AID 2282969; active = hit-call score of the fitted dose curve at least 0.9, where 1 is the maximum;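 also: activators raise reporter mRNA above DMSO so AC50 marks induction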); conditions: HepG2 Attagene TRANS-FACTORIAL CAR reporter
In short: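 HepG2 cells transiently transfected with GAL4-UAS reporter units; TRANS format reads activity of exogenous chimeric NR-Gal4 protein. After 24 h dosing, reporter mRNA quantified by RT-PCR, 6-FAM labelling and capillary electrophoresis; gain of signal fitted against DMSO.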

[19] = biological target: Estrogen-related receptor gamma (Homo sapiens) (UniProt P62508); assay: ATG_ERRg_TRANS: Attagene TRANS-FACTORIAL HepG2 Assay for human Estrogen-Related Receptor gamma (ERRg) (AID 2282977; active = hit-call score of the fitted dose curve at least 0.9, where 1 is the maximum;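 also: hits increase reporter signal over DMSO so potencies reflect activators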); conditions: HepG2 Attagene TRANS reporter, ERRg transactivation
In short: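 HepG2 cells transiently transfected with multiplexed GAL4-UAS reporter units driven by chimeric NR-Gal4 proteins; 24 h exposure. Reporter mRNA quantified by RT-PCR, fluorescent labelling, HpaI digestion and capillary electrophoresis; gain of signal vs DMSO.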

Measured: AC50

Chain of Transcription factor Sp1 (Homo sapiens) (P08047 whole entry, looked up): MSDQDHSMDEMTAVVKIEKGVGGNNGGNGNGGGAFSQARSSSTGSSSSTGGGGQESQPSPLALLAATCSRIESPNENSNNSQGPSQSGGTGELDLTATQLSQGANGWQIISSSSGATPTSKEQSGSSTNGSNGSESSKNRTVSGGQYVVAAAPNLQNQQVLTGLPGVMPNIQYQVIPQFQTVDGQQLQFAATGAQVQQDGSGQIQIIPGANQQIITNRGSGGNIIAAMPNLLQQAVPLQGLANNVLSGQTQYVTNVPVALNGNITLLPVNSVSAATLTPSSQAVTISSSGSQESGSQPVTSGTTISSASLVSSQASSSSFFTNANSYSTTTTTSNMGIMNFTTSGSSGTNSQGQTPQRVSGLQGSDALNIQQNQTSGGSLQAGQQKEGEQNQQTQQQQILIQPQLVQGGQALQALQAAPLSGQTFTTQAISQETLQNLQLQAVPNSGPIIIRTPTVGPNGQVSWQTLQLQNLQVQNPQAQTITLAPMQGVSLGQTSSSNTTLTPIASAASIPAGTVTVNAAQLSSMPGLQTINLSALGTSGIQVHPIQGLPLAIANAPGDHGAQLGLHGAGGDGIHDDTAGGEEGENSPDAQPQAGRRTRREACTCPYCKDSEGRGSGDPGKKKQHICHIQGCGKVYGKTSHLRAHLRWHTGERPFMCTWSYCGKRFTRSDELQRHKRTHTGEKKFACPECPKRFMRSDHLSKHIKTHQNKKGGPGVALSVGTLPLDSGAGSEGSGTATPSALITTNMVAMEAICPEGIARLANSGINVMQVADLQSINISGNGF
Chain of Nuclear receptor subfamily 1 group I member 3 (Homo sapiens) (Q14994 whole entry, looked up, the tested form may be a part): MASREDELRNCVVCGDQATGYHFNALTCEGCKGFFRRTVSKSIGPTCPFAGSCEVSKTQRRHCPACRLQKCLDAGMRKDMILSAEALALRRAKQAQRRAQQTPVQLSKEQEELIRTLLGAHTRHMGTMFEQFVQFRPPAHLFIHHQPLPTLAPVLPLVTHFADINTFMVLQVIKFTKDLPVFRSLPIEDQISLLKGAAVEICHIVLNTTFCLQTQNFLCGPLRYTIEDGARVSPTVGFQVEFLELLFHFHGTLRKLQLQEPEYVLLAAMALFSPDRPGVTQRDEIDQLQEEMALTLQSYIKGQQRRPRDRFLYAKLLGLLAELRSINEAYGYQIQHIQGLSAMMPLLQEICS
Chain of X-box-binding protein 1 (Homo sapiens) (P17861 whole entry, looked up): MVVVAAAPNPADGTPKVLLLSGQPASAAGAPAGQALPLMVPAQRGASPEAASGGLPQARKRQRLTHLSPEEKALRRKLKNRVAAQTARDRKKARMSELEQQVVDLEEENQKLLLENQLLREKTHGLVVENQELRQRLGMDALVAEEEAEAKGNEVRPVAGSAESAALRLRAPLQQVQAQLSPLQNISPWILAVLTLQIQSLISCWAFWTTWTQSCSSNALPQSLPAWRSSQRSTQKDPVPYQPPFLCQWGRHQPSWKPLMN
Chain of Signal transducer and activator of transcription 3 (Homo sapiens) (P40763 whole entry, looked up): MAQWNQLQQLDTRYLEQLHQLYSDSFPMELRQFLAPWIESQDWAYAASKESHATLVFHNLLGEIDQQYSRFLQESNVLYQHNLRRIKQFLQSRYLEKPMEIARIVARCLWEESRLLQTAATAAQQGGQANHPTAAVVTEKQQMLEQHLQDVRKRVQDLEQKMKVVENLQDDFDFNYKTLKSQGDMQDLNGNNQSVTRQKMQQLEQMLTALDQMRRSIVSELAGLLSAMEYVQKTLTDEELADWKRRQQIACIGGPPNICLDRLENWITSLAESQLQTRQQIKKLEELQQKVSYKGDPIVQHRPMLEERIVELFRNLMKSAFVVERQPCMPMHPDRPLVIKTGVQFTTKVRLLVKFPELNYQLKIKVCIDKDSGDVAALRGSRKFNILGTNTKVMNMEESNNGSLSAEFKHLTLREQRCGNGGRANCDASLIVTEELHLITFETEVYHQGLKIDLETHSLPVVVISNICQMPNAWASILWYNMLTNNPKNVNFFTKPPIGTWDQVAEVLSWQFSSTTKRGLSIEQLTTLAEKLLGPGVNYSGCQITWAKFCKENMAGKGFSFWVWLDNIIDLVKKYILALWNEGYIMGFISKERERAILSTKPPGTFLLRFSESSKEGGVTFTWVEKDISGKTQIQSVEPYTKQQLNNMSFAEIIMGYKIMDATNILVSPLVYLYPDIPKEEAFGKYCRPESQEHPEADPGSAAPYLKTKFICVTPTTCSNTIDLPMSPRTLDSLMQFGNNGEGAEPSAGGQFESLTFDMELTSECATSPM
Chain of Paired box protein Pax-6 (Homo sapiens) (P26367 whole entry, looked up): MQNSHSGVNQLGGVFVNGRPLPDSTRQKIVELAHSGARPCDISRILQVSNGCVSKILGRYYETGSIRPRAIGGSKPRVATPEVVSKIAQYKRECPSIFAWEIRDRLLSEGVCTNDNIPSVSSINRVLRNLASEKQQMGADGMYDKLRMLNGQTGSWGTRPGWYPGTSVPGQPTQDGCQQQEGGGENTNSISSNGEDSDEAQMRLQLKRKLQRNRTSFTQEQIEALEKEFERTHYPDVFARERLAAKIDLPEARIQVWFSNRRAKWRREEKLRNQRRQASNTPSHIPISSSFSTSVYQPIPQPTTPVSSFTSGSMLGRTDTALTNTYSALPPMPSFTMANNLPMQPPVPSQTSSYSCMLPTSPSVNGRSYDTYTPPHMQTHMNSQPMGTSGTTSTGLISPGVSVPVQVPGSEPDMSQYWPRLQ
Chain of Estrogen receptor (Homo sapiens) (P03372 whole entry, looked up, the tested form may be a part): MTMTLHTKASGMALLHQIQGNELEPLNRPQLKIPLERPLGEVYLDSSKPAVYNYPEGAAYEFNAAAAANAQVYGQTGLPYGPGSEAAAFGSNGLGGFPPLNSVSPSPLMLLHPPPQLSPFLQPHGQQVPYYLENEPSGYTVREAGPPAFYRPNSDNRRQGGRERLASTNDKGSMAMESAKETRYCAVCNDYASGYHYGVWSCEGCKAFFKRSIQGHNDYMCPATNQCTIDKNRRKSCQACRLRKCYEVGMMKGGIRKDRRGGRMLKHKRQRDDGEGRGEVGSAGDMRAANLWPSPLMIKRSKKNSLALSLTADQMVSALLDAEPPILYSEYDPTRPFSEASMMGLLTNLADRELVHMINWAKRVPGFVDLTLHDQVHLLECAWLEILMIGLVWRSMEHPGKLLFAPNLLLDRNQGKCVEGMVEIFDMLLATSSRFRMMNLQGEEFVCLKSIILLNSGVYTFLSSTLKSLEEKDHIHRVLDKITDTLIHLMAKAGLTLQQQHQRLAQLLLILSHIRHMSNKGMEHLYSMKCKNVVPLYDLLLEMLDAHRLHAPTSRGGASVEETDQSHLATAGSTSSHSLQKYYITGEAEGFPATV
Chain of Estrogen-related receptor gamma (Homo sapiens) (P62508 whole entry, looked up, the tested form may be a part): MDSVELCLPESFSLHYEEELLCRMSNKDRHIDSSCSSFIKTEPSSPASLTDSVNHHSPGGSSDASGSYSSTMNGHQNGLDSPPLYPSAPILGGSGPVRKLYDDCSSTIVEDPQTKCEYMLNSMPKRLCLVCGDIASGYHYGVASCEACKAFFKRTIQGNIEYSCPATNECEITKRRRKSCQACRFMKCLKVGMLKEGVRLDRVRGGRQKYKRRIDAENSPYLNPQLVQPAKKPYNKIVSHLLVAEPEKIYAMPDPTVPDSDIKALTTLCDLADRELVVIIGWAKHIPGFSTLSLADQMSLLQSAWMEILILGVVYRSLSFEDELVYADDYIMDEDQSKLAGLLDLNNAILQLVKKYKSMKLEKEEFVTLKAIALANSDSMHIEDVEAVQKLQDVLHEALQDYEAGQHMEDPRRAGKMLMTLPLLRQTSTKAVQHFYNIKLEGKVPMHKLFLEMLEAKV

[Ca+2]
inactive: [1] | [2] | [3] | [4] | [5] | [6] | [7] | [8] | [9] | [10] | [11] | [12] | [13]

C[C@H]1C[C@H]2[C@@H]3CCC4=CC(=O)C=C[C@]4(C)[C@@]3(F)[C@@H](O)C[C@]2(C)[C@@]1(O)C(=O)COP(=O)(O)O
inactive: [1] | [2] | [3] | [4] | [5] | [14] | [7] | [8] | [9] | [10] | [11] | [15] | [16] | [12] | [17]

CC1=CC(=O)NS(=O)(=O)O1
active: [2] 55.8 µM
inactive: [1] | [3] | [4] | [5] | [14] | [7] | [8] | [9] | [10] | [11] | [15] | [18] | [12] | [17]

CC(C)CCCCCCCOC(=O)c1ccc(C(=O)OCCCCCCCC(C)C)c(C(=O)OCCCCCCCC(C)C)c1
active: [2] 42.7 µM
inactive: [1] | [3] | [4] | [5] | [6] | [14] | [8] | [9] | [10] | [15] | [18] | [17]

CC1(CO)CN(c2ccccc2)NC1=O (centres undefined)
inactive: [1] | [2] | [3] | [4] | [5] | [6] | [7] | [9] | [10] | [11] | [15] | [18]

O=c1oc(=O)c2cc3c(=O)oc(=O)c3cc12
inactive: [1] | [2] | [3] | [4] | [5] | [6] | [14] | [8] | [9] | [10] | [11] | [15] | [12] | [17] | [13] | [19]

CC(C)Oc1ccccc1O
inactive: [1] | [3] | [4] | [5] | [6] | [7] | [8] | [9] | [10] | [11] | [18] | [16] | [12] | [13]
active: [2] 39.4 µM

Reference: PubChem BioAssay (EPA / NIEHS)
